Data: the supplement of paper PMC8975748
Structures can show the parent of a compound that is named as a salt.

Each compound was assayed on Saccharomyces cerevisiae BY4741 SeMeCo community (assay: z-score of subpopulation abundance vs DMSO median, subpopulation auxotrophic for HM; higher = larger share of this subpopulation than in DMSO controls). Conditions: 10 µM; 24 h; SM minimal medium; subpopulation (auxotrophy): HM.
Description: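 Fluorescent four-plasmid SeMeCo (self-establishing metabolically cooperating S. cerevisiae BY4741 community; plasmids pH-mRuby2, pL-mWasabi, pU-eCFP, pM-TagRFP657) was grown 24 h in minimal SM medium with each Selleck FDA-approved drug at 10 µM in 384-well plates. Cells were fixed and imaged by high-content confocal microscopy. For each auxotrophic subpopulation (and the prototroph), a z-score gives the deviation from the DMSO vehicle-control population median.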
With `CNC1CC(N)C(O)C(OC2OC(CO)C(O)C3OC4(OC(C(N)CO)C(O)C(O)C4O)OC23)C1O` (centres undefined) [Hygromycin B] the “z-score of subpopulation abundance” value was -1.16. `COc1cc2c(cc1OC)C1CC(=O)C(CC(C)C)CN1CC2` (centres undefined) [Tetrabenazine (Xenazine)] was tested, and the “z-score of subpopulation abundance” value was 0.63. For `C[N+](C)(C)CCCCCCCCCC[N+](C)(C)C` [Decamethonium Bromide], the “z-score of subpopulation abundance” value was -0.42. In the case of `COc1ccc2c(c1)[C@]13CCCC[C@@H]1[C@H](C2)N(C)CC3` [Dextromethorphan hydrobromide hydrate], the “z-score of subpopulation abundance” value is reported as 0.71. With `C[CH2][Hg][S]c1ccccc1C(=O)[O-].[Na+]` [Thimerosal] the “z-score of subpopulation abundance” value was 22.6. For `CN1[C@@H]2C[C@@H](OC(=O)[C@H](CO)c3ccccc3)C[C@H]1[C@@H]1O[C@@H]12` [Scopolamine HBr], the “z-score of subpopulation abundance” value was -0.93. `C[N+]12CCC(CC1)C(OC(=O)C(O)(c1ccccc1)c1ccccc1)C2` (centres undefined) [Clidinium Bromide] was tested, and the “z-score of subpopulation abundance” value was -0.38. In the case of `COc1ccc(C=O)cc1` [p-Anisaldehyde], the “z-score of subpopulation abundance” value is reported as -0.95. With `CN1[C@@H]2CC[C@H]1C[C@@H](OC(=O)C(CO)c1ccccc1)C2` (some centres undefined) [Atropine sulfate monohydrate] the “z-score of subpopulation abundance” value was -0.85. For `Oc1cccc2cccnc12` [8-Hydroxyquinoline], the “z-score of subpopulation abundance” value was 2.14. In the case of `C=C(C)[C@H]1Cc2c(ccc3c2O[C@@H]2COc4cc(OC)c(OC)cc4[C@@H]2C3=O)O1` [Rotenone (Barbasco)], the “z-score of subpopulation abundance” value is reported as 0.89. `O=C(O[C@H]1C[N+]2(CCCOc3ccccc3)CCC1CC2)C(O)(c1cccs1)c1cccs1` [Aclidinium Bromide] was tested, and the “z-score of subpopulation abundance” value was -0.01. For `NCCc1c[nH]c2ccc(O)cc12` [Serotonin HCl], the “z-score of subpopulation abundance” value was 0.16. For `CC[C@H]1[C@@H]2C[C@H]3[C@@H]4N(C)c5ccccc5[C@]45C[C@@H]([C@@H]2[C@H]5O)N3[C@@H]1O` [Ajmaline], the “z-score of subpopulation abundance” value was -0.37. With `O=c1[nH]c2ccccc2n1CCCN1CCC(n2c(=O)[nH]c3cc(Cl)ccc32)CC1` [Domperidone] the “z-score of subpopulation abundance” value was 0.27. `CCOC(=O)Nc1ccc(NCc2ccc(F)cc2)cc1N` [Retigabine] was tested, and the “z-score of subpopulation abundance” value was 0.58. For `CCOC(=O)Nc1ccc(NCc2ccc(F)cc2)cc1N` [Retigabine 2HCl], the “z-score of subpopulation abundance” value was 0.88. In the case of `CC(=O)O[C@H]1C[C@@H]2CC[C@@H]3[C@H](CC[C@@]4(C)[C@H]3C[C@H]([N+]3(C)CCCCC3)[C@@H]4OC(C)=O)[C@@]2(C)C[C@@H]1[N+]1(C)CCCCC1` [Pancuronium dibromide], the “z-score of subpopulation abundance” value is reported as -1.06. In the case of `CN(C)C(=O)Oc1ccc[n+](C)c1` [Pyridostigmine Bromide], the “z-score of subpopulation abundance” value is reported as 0.07. In the case of `CC1(C)SC2C(N)C(=O)N2C1C(=O)O` (centres undefined) [6-Aminopenicillanic acid], the “z-score of subpopulation abundance” value is reported as 0.18. `C=C[C@H]1CN2CC[C@H]1C[C@H]2[C@H](O)c1ccnc2ccccc12` [Cinchonidine] was tested, and the “z-score of subpopulation abundance” value was -0.43. In the case of `O=c1cccc2n1C[C@@H]1CNC[C@H]2C1` [Cytisine], the “z-score of subpopulation abundance” value is reported as 0.02. In the case of `C[C@H]1O[C@H](O[C@H]2[C@H](O)[C@@H](O)[C@@H](O)[C@H](O)[C@@H]2O)[C@@H](N)C[C@@H]1NC(=N)C(=O)O` [Kasugamycin hydrochloride], the “z-score of subpopulation abundance” value is reported as -0.08. `CN(C)[C@@H]1C(=O)C(C(N)=O)=C(O)[C@@]2(O)C(=O)C3=C(O)c4c(O)cccc4[C@@](C)(O)[C@H]3C[C@@H]12` [Tetracycline HCl] was tested, and the “z-score of subpopulation abundance” value was 0.72. For `CCCN1C[C@H](CSC)C[C@@H]2c3cccc4[nH]cc(c34)C[C@H]21` [Pergolide Mesylate], the “z-score of subpopulation abundance” value was -0.36. In the case of `Nc1ccncc1` [4-Aminopyridine], the “z-score of subpopulation abundance” value is reported as 0.26. For `CN1C(=O)COc2c(C(=O)NC3CN4CCC3CC4)cc(Cl)cc21` (centres undefined) [Azasetron HCl], the “z-score of subpopulation abundance” value was 0.88. In the case of `CN1[C@@H]2CC[C@H]1C[C@@H](OC(=O)[C@H](CO)c1ccccc1)C2` [Hyoscyamine], the “z-score of subpopulation abundance” value is reported as -0.73. For `Cc1cc(O)ccc1Cl` [Chlorocresol], the “z-score of subpopulation abundance” value was -0.29. With `N#Cc1nn(-c2c(Cl)cc(C(F)(F)F)cc2Cl)c(N)c1[S+]([O-])C(F)(F)F` (centres undefined) [Fipronil] the “z-score of subpopulation abundance” value was -0.23. `C=CN1CCCC1=O.II` [Povidone iodine] was tested, and the “z-score of subpopulation abundance” value was 1.1. In the case of `CCN(C)C(=O)Oc1cccc([C@H](C)N(C)C)c1` [Rivastigmine], the “z-score of subpopulation abundance” value is reported as -0.34. For `COc1ccc2c3c([nH]c2c1)C(C)=NCC3` [Harmaline], the “z-score of subpopulation abundance” value was 3.18. `Nc1nc(N)nc(NC2CC2)n1` [Cyromazine] was tested, and the “z-score of subpopulation abundance” value was 0.9.
